Six1-Eya2 inh: blocks human Six1 binding to Eya2. activity change, % (no concentration beside the values). AlphaScreen GST-Six1/His-Eya2 binding, biochemical; stronger effect = lower value. Q15475+O00167. actives 0.56% (n = 360,000). AID 651725
Target sequence (O00167 whole entry, looked up): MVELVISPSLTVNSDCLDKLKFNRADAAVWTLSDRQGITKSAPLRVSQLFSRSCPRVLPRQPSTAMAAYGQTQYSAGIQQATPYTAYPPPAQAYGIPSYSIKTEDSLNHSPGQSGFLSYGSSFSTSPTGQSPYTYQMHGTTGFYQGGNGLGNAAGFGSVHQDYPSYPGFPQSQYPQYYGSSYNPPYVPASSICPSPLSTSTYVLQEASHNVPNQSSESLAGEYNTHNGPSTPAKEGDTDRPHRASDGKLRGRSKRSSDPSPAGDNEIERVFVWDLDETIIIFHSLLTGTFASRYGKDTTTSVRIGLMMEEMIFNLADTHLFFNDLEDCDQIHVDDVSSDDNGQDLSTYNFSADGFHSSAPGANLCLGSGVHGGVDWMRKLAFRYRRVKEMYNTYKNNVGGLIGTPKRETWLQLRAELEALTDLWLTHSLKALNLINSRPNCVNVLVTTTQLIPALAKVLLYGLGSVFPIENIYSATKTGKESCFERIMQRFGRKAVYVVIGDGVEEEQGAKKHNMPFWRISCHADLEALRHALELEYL
Target sequence (Q15475 whole entry, looked up): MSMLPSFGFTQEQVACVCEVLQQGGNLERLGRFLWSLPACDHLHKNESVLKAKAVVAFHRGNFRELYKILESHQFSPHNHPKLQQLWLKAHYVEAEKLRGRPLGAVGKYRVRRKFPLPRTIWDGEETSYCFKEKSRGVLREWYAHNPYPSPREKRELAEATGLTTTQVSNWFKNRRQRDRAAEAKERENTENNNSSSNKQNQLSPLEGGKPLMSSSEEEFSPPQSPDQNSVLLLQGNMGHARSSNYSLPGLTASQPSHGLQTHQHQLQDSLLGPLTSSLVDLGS
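AlphaScreen with GST-Six1 and His-Eya2 (5X mix: 250 nM and 500 nM), glutathione donor and nickel acceptor beads; buffer 50 mM Tris pH 8.0, 300 mM NaCl, 1 mM TCEP; 1 h at 37 C in the dark.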
hERG WT inh: blocks the wildtype human KCNH2 potassium channel; U2OS, BacMam KCNH2, thallium flux FluxOr; stronger effect = lower value; activity change, % at 1.84 µM; actives 0.37% (n = 340,000); AID 720551;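 active means maximum activity change below -70%; inconclusive means maximum activity change between -70% and -50%; inactive means maximum activity change above -50%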
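U2OS cells were transduced with wild-type KCNH2 virus (2.03 x 10^8 / mL) for 4 h at room temperature, then cultured overnight at 37 C. Thallium flux was read with FluxOr dye. Rate constants were normalized to DMSO controls.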
KDM4E inh: JMJD2E (human) inhibition; B2RXH2; JMJD2E catalytic domain, FDH-coupled NADH fluorescence (FDH is formaldehyde dehydrogenase); Potency, µM (highest dose often 57.1 µM), without a hit: top-dose activity change, negative = inhibition, hits mostly inhibitors; actives 1.6% (n = 230,000); active means well fitted inhibition curve with a large enough effect, not every such curve was filed as active; inconclusive means small, poorly fitted or top-dose-only effect, or another doubt; inactive means no such curve, though single readings can be large or run the other way;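 further: potency means the concentration at half of the fitted maximal effect; 0% = wells with enzyme and -100% = buffer wells without enzyme; nearly all actives have a fitted effect of over 50% in size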
CtBP-E1A inh: blocks the CtBP interaction with E1A; AlphaScreen GST-E1A/His-CtBP binding, 1536-well; stronger effect = lower value; activity change, % (no concentration beside the values); AID 651724; actives 0.49% (n = 340,000)
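Protein mix (5X: 125 nM each GST-E1A, His-CtBP) was incubated with pinned compound 2 h at 37 deg C in dark, in 50 mM Tris pH 8.0 buffer with 300 mM NaCl. Glutathione donor and nickel acceptor beads followed; AlphaScreen signal read after 1 h.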
KCNH2 3.1 inh: KCNH2 3.1 (human) potassium channel inhibition; U2OS KCNH2 3.1, thallium flux FluxOr; stronger effect = lower value; actives 0.95% (n = 340,000); activity change, % (tested at about 1.8 µM); AID 720553;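 active means maximum activity change below -70%; inconclusive means maximum activity change from -70% to -50%; inactive means maximum activity change above -50%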;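 further: thallium influx rate constant from kinetic fluorescence after stimulation buffer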
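Kinetic fluorescence (2 min after stimulation buffer) measures Tl+ influx through KCNH2 3.1 expressed by viral transduction in U2OS cells; the rate constant is normalized against DMSO controls serving as positive and negative references.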
An asterisk follows results filed as active; ? = inconclusive; . = no result shown; [ ] = remark or other dose. In the library only some 2% were active in any assay of this set; here they are far more common. Unless noted, no stated cut-off is given here; in the data, active means activity change below about -65%; inconclusive means mostly about -30% to -63%; inactive means weaker than that. Unless noted, on the % scale 0 is the no-effect control and ±100 the full control effect.

SMILES	Six1-Eya2 inh	hERG WT inh	KDM4E inh	CtBP-E1A inh	KCNH2 3.1 inh
CCOC(=O)[C@]12CCC=C1N(Cc1cccc3ccccc13)C(=O)[C@H](CC(=O)NCc1ccc(OC)c(OC)c1)C2	-15	.	.	-3	.
O=[N+]([O-])c1ccccc1C=NN1CCCCCC1	-70*	-1	.	?	7
CCn1c(C)nc2cc(C(=O)N/N=C/c3cccc(OC)c3O)ccc21	-80*	17	0%	-93*	18
O=C(CCC(=O)Nc1ccc(Br)cc1)N/N=C/c1ccccc1F	4	1	.	6	19
CCc1cc2c(=O)[nH]c(-c3ccccn3)nc2s1	-92*	-1	-1%	3	3
CC1(C)OCC(CSC2=C(SCC3COC(C)(C)O3)C(=O)c3ncccc3C2=O)O1 (stereo unspecified)	.	.	1µM*	.	.
COC(=O)[C@@H]1C[C@@]2(O)[C@@H](O)[C@@H](O)[C@@H](O)C[C@H]2N1Cc1ccc(-c2ccccc2)cc1	-20	-8	-30%	2	3
CCCC(C)C(=O)Nc1ncc(S(=O)(=O)c2ccc([N+](=O)[O-])cc2)s1 (stereo unspecified)	0	-102*	.	3	-106*
COc1ccc(OC)c(C(=O)CCCC(=O)c2cc(OC)ccc2OC)c1	-9	.	.	-6	-5
O=C(CSc1n[nH]c(=O)[nH]c1=O)Nc1ccc2c(c1)C(=O)c1ccccc1C2=O	-72*	-5	-15%	-85*	18
COc1ccc(S(=O)(=O)n2oc(=O)cc2-c2ccccc2)cc1	-90*	-11	-4%	-73*	-26
COc1cc(OC)c2c(-c3ccccc3)cc(=O)oc2c1C(CCN1CCCC(C)C1)c1ccc(N(C)C)cc1 (stereo unspecified)	-67*	10	0%	.	-7
O=C(Nc1ccnn1C1CCN(Cc2cccnc2)CC1)c1ccccc1Cl	6	24	.	12	-1
O=C(CBr)N1CCc2ccccc2C(c2ccccc2)C1 (stereo unspecified)	6	6	8%	5	-1
Cc1ccc(S(=O)(=O)N2CCN(c3ccc(C(F)(F)F)cc3[N+](=O)[O-])CC2)cc1	-24	-1	-7%	-20	-15
COc1ccc(C(=O)Nn2c(SCC(=O)NC3CCCCC3)nc3ccccc3c2=O)cc1	-14	6	-30%	-27	-18
CCn1cnc2cc(NCc3ccc(Br)cc3)ccc21	-19	13	.	-15	-25
COc1cccc(/C=N/NC(=O)CNC(=O)c2cccs2)c1O	-85*	-4	8.9µM*	-89*	34
S=C(NCc1ccccc1)NCc1ccccc1Cl	-3	5	.	-68*	-7
Cc1cc(/C=C2\SC(=S)N(Cc3ccco3)C2=O)c(C)n1-c1ccccc1	-11	-81*	-25%	-19	-23
CCOc1ccc(N2C(=O)CC(N3CCN(c4ccc([N+](=O)[O-])cc4)CC3)C2=O)cc1 (stereo unspecified)	-1	-10	.	.	-91*
Cc1noc(/C=C/N(C)C)c1S(=O)(=O)N1CCCC(C(=O)N2CCCCC2)C1 (stereo unspecified)	-1	-3	1%	-5	-8
CC(NC(=O)Cn1nc(C(F)(F)F)c2c1CCC2)c1ccccc1 (stereo unspecified)	6	-4	-3%	0	6
COc1cccc(C(Nc2ccccc2)c2ccc3ccc(C)nc3c2O)c1 (stereo unspecified)	-25	.	.	-5	.
COC(=O)c1cc(NC(=O)CC2NC3CCCCC3NC2=O)cc(C(=O)OC)c1 (stereo unspecified)	2	10	5%	1	3
SMILES	Six1-Eya2 inh	hERG WT inh	KDM4E inh	CtBP-E1A inh	KCNH2 3.1 inh
FC(F)(F)c1ccc2c(c1)[nH]c(=S)n2C1CC1	0	-162*	1%	-8	-201*
OC(COC(c1ccc(Cl)cc1)c1ccc(Cl)cc1)CN1CCCC1 (stereo unspecified)	-5	-140*	-5%	-21	-112*
O=C(CCC1CCCCC1)NCCN1C2=NC[C@@H](Cc3ccccc3)N2C[C@H]1Cc1ccc(O)cc1	0	-116*	4%	-3	-99*
CCSc1ccc2c(c1)N(CCCN1CCN(C)CC1)c1ccccc1S2	8	32	-12%[25.5 µM]	-3	-73*
O=C(CN1CCCCCC1)N/N=C/c1ccc(Cl)c(Cl)c1	-11	-1	1%	-12	-75*
C=CCN1C(=O)N/C(=C/c2ccc(C)o2)C1=O	-7	.	18µM*	.	-8
Cc1ccccc1C(=O)N1CCN(c2ccc(NC(=O)c3ccc4c(c3)OCCO4)cc2)CC1	-18	-5	.	1	.
O=C(NCC(c1cccnc1)N1CCN(c2ccccc2)CC1)c1ccco1 (stereo unspecified)	2	-4	.	5	-13
CCOc1ccc(NC(=O)C(C)NS(=O)(=O)c2ccc(NC(C)=O)cc2)cc1 (stereo unspecified)	3	7	-11%	12	-4
C=CCn1c(CCNC(=O)c2cccs2)nnc1SCC(=O)c1cccc([N+](=O)[O-])c1	-3	-21	6%	-12	-4
O=C(N/N=C(\Cc1ncc[nH]1)c1ccccc1)c1ccncc1	-82*	5	?	-90*	?
O=C(NCCc1ccccc1)C1CCN(S(=O)(=O)N2CCOCC2)CC1	1	-104*	.	4	-3
O=C(C[n+]1ccccc1)N/N=C/c1cc(Br)cc(Br)c1O	-89*	3	.	6	2
Cc1cc(C)cc(NC(=O)CCN2C(=O)c3ccccc3S2(=O)=O)c1	3	-6	.	4	1
O=C1c2cc(CO)cc(O)c2C(=O)c2c(O[C@@H]3OC(CO)[C@@H](O)[C@@H](O)[C@@H]3O)cccc21 (stereo partly specified)	-3	-8	.	-4	10
Cc1ccc(C2(CCNCc3ccc(N(C)C)cc3)CCOC(C(C)C)C2)cc1 (stereo unspecified)	?	12	14%	?	-12
COCCNc1nc(NCc2ccccc2)c2cnn(C)c2n1	3	-4	.	.	3
CC(C)Cc1ccc(CN2CCC(n3nccc3NC(=O)C3CCCC3)CC2)cc1	-8	-73*	.	-5	-103*
CCCCn1c(N)c(N(CCOC)C(=O)CCc2ccc(OC)cc2)c(=O)[nH]c1=O	5	-2	1%	2	6
CCOC(=O)C1(C)CCN1C(=O)c1ccc(-c2ccccc2)cc1 (stereo unspecified)	13	.	.	7	.
O=C(NCc1ccco1)C12CC3CC(C1)CC(C(=O)NCc1ccco1)(C3)C2	0	14	-3%	-2	-9
CCNC(=S)NNC(=O)c1ccccn1	-95*	37	?	-96*	2
Brc1ccc(CSc2nnc(-c3ccco3)o2)cc1	9	-2	-4%	49	-10
CCOc1ccc(CNc2ccc3c(c2)ncn3C(C)(C)C)cc1	-19	24	.	.	-110*
